Screening data as filed in PubChem BioAssay.
Hits are enriched below; roughly 17% of the tested compounds scored in any of these assays.
HT1080NT lethal: kills 2HG-producing HT-1080-NT fibrosarcoma cells | HT-1080-NT fibrosarcoma viability, CellTiter-Glo ATP luminescence, 48 h | 360,000 tested, 1.6% active | Potency, µM (series often up to 46.1 µM), usual class: cytotoxic | AID 686970;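 also: NT is the 2HG producing partner of a matched IDH1 knockdown line; nearly all actives have a fitted effect of over 55% in size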
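Viability of the 2HG-overproducing fibrosarcoma line after 48 hours of compound exposure at 37 degrees C was determined by luminescence with CellTiter-Glo, and concentration-effect curves were then fitted and categorized.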
DT40 TDP1 CPT: growth inhibition of DT40 Tdp1-/-;hTDP1 cells with camptothecin (screen for TDP1 inhibitors); 420,000 tested, 12% active; chicken DT40 Tdp1-/-;hTDP1 cells + 20 nM CPT, ATP luminescence, 48 h; Potency, µM (series often up to 46.2 µM), usual class: inhibitors; also: nearly all actives have a fitted effect of over 55% in size
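Chicken DT40 Tdp1-/- cells stably complemented with human TDP1 were seeded at 400 cells/well in medium containing 20 nM camptothecin, exposed to pin-transferred compounds, and grown at 37 °C for at least 48 hr. Viability was read as ATP luminescence.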
HepG2 viability: kills HepG2 cells in TGF-b inhibitor counter-screen; Potency, µM (titrated, usually from 46.1 µM), most hits filed as cytotoxic; HepG2 CAGA-GFP viability, ATP luminescence, 18 h; 410,000 tested, 0.76% active
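CellTiter-Glo luminescence gave cytotoxicity after 18 hours at 37 degrees C. The cells were HepG2 CAGA-GFP in 1% FBS DMEM, stimulated with 500 pg/mL TGF-beta after compound addition. %Activity was normalised to no-cell wells (complete cell-killing) and DMSO (no toxicity), and curves were fitted and classified.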
HT1080 IDH1KD tx: HT-1080 IDH1 knockdown cell toxicity (counter line) | HT-1080 IDH1 knockdown viability, ATP luminescence, 48 h | 360,000 tested, 2% active | Potency, µM (top dose mostly 46.1 µM), hits mostly cytotoxic
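Cytotoxicity counter-line: IDH1KD HT-1080, 48 h, CellTiter-Glo. Curves classed by r2, magnitude and activity.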
TGFb SMAD3 inh: blocks TGF-b signaling; HepG2 CAGA-GFP TGF-b/SMAD3 reporter, GFP fluorescence, 18 h; TGF-beta stimulated, 500 pg/mL final; Potency, µM (series often up to 46.1 µM), most hits filed as inhibitors; 410,000 tested, 1.2% active; also: nearly all actives have a fitted effect of over 65% in size
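First, reporter cells (HEPG2 CAGA-GFP) rested 2 h at 37 degrees C. Next, compounds were pinned in and TGF-beta added to 500 pg/mL final. After 18 h, GFP was imaged per cell and summed per well.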
TDP1 cell noCPT: qHTS for Inhibitors of human tyrosyl-DNA phosphodiesterase 1 (TDP1): qHTS in cells in absence of CPT | DT40 Tdp1-/- hTDP1 cells, no CPT, ATP luminescence, 48 h | 420,000 tested, 15% active | Potency, µM (titrated, usually from 46.2 µM), usual class: inhibitors; also: nearly all actives have a fitted effect of over 55% in size
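Stably hTDP1-transfected Tdp1-null chicken DT40 cells were treated with library compounds minus camptothecin and grown for at least 48 hr at 37 °C, after which cellular ATP was quantified by luminescence.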
Hits are given with their value; . = inactive; ? = inconclusive; / = not tested or not shown; [ ] = another dose, or the depositor's remark. Calls follow the shape of the dose curve; as a rule, active = well fitted curve in the direction sought with a large enough effect; inconclusive = small, poorly fitted or top-dose-only effect, or another doubt; inactive = no such curve, though single readings can be large; an effect the other way counts as inactive or inconclusive.

SMILES | HT1080NT lethal | DT40 TDP1 CPT | HepG2 viability | HT1080 IDH1KD tx | TGFb SMAD3 inh | TDP1 cell noCPT
CCCN1C(=O)C(Cc2nc3ccccc3c(=O)n2-c2ccccc2)c2ccccc21 (stereo not drawn) | . | . | . | . | . | ?
CCOC(=O)C1=CCC(c2cccc(C)c2)N(S(=O)(=O)c2ccc(C)cc2)C1 (stereo not drawn) | ? | 18.4µM | . | ? | ? | 16.4µM
CC(=O)c1ccccc1C(=O)N1CCCC(CCC(=O)N2CCN(c3ccccn3)CC2)C1 (stereo not drawn) | . | . | . | . | . | .
O=c1[nH][nH]c2c1[C@H](CCc1cccc(Cl)c1)O[C@H](C1CCCC1)C2 | ? | ? | / | 7.3µM | / | ?
O=c1c2ccccc2sn1-c1cc(S(=O)(=O)N2CCOCC2)ccc1N1CCCCC1 | / | 2.51µM | . | / | . | 5.62µM
CCCNC(=O)c1cc(C2CCCCN2S(=O)(=O)c2ccccc2)on1 (stereo not drawn) | . | . | . | . | . | ?
Cc1ccccc1Cn1cc(NC(=O)c2cc(C3CC3)on2)cn1 | . | . | . | . | . | .
COCc1c(C(=O)N2CCN(c3ccc(C(F)(F)F)cn3)CC2)oc2ccccc12 | . | ? | . | . | ? | ?
Cc1ccc(NC(=O)CN2C(=O)COc3ccc(S(=O)(=O)N4CCCCCC4)cc32)cc1C | / | ? | . | / | ? | 14.6µM
O=C1C2CC=CCC2C(=O)N1c1ccc(Cc2ccncc2)cc1 (stereo not drawn) | . | 18µM | . | . | . | 11µM
Brc1ccc(Nc2ncnc3[nH]ncc23)cc1 | . | . | . | . | ? | .
CC(C)c1ccccc1NC(=O)Nc1nnc([C@H]2C[C@H](O)[C@@H](CO)O2)s1 | . | . | . | . | . | .
Cn1c(SCC(=O)NC2CC2)nnc1-c1cccs1 | . | . | . | . | . | .
C[C@]12C=CC(=O)C=C1CC[C@@H]1[C@@H]2[C@@H](O)C[C@@]2(C)[C@H]1CC[C@]2(O)C(=O)CO | . | ? | . | . | . | ?
CCn1c(O)c(C2=c3ccccc3=NC2=O)c2cc(Br)ccc21 | . | 6.51µM | . | . | . | 11.6µM
CC[C@]12c3[nH]c4ccc(Cl)cc4c3CCN1C(=O)[C@@H](CC(=O)NCCCn1ccnc1)C[C@@H]2C(=O)N1CCN(C(=O)c2ccco2)CC1 | . | . | . | . | . | .
Cc1cc(C)n2nc(SCc3cc(=O)oc4ccc5ccccc5c34)nc2n1 | . | . | . | . | . | ?
O=C1NC(=O)C(c2ccccc2)N1 (stereo not drawn) | . | . | . | . | . | .
O=C(COc1ccccc1Cl)Nc1ccc2nc(SCC(=O)N3CCOCC3)sc2c1 | / | ? | . | / | . | 4.1µM
CCCOC(=S)Nc1ccccc1 | . | . | . | . | . | .
Cc1cccc(N2CCN(C(=S)Nc3ccc4nc5n(c(=O)c4c3)CCCCC5)CC2)c1C | . | ? | . | . | . | 20.6µM
C=CCn1c(=O)[nH]c2cc(C(=O)N3CC=C(c4ccccc4)CC3)ccc2c1=O | . | ? | . | . | . | 26µM
Cc1ccc(S(=O)(=O)Nc2ccc(-c3cn4ccc(C)cc4n3)cc2)cc1 | . | ? | . | . | . | 15µM
COc1ccccc1C1NC(c2ccc3c(c2)OCO3)=CC(c2cc(Cl)ccc2O)N1 (stereo not drawn) | / | 7.9µM | . | / | ? | 4µM
CCOc1ccc(C(=O)c2oc3ccccc3c2NC(=O)Cc2coc3cc(C)cc(C)c23)cc1 | / | . | . | / | . | .
SMILES | HT1080NT lethal | DT40 TDP1 CPT | HepG2 viability | HT1080 IDH1KD tx | TGFb SMAD3 inh | TDP1 cell noCPT
COc1cc(CN(C(=O)c2cccc(C)c2)c2ccccn2)cc(OC)c1OC | / | 13µM | . | / | . | 13µM
O=C(COC(=O)c1cccc(F)c1)Nc1ccc2c(c1)OCCO2 | . | . | . | . | . | .
Cn1c(Sc2ccc(Cl)cc2)c(C=O)c2ccccc21 | ? | ? | . | ? | ? | 21µM
CCOC(=O)C1=CN(Cc2cccc(-c3cccnc3)c2)S(=O)(=O)N(C)C1C (stereo not drawn) | . | ? | . | . | . | 13µM
COC(=O)C(c1ccccc1)C(C(=O)OC)c1ccccc1 (stereo not drawn) | . | . | . | . | . | .
CCC[C@@H]1CCCO[C@@](C(=O)NCc2cc(C)n(C)n2)(C(F)(F)F)C1 | . | . | . | . | . | ?
CSc1nn(Cc2ccc(Cl)cc2)c(N(C(C)=O)C(C)=O)c1S(=O)(=O)c1ccccc1 | / | 16µM | . | / | ? | ?
COc1ccc(CNC(=O)CN(c2ccccc2OC)S(=O)(=O)c2cccs2)cc1 | . | 16.4µM | . | . | . | ?
COC(=O)c1cnc(SCC(=O)c2ccccc2)n1C | . | . | . | . | . | .
O=C1CSC(=S)N1N=Cc1ccc(Cl)s1 | . | ? | . | . | . | .
CCOC(=O)N1CCN(C(=O)C[C@@H]2C[C@@]3(C(=O)OC)CC(C)(C)CC=C3N(Cc3cccc4ccccc34)C2=O)CC1 | ? | 16.4µM | / | ? | / | 18.4µM
COc1ccc(Cl)cc1NC(=O)c1c(NCc2cccnc2)sc2c1CCCC2 | / | 23µM | . | / | . | 15µM
CCn1cc2nc(SCC(=O)Nc3ccccc3C(F)(F)F)n(Cc3ccc(C)cc3)c(=O)c2n1 | / | 16µM | . | / | . | 18µM
COC(=O)c1c(SCC(=O)Nc2cccc(C(F)(F)F)c2)[nH]c2ccccc2c1=O | / | 5.8µM | . | / | . | 5.8µM
